{"source": "PubChem BioAssay (EPA / NIEHS)", "note": "Records with an inconclusive call do not appear. Calls of active or inactive are those of the source. How the source made its calls: active means hit-call score of the fitted dose curve at least 0.9, where 1 is the maximum; inconclusive means response in the unintended direction; inactive means score below 0.9.", "data": [{"assay": "ACEA_ER_AUC_viability: ACEA Biosciences xCELLigence Real-Time Cell Analysis on Estrogen Receptor Agonism for Viability (AID 2283782)", "method_in_brief": "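Read-out: real-time electrical impedance (RT-CES) area under curve, loss of signal taken as reduced viability, normalized to DMSO baseline. T-47D cells, charcoal-stripped serum medium, compounds up to 100 uM final, continuous exposure, 80 h.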", "values": [{"smiles": "CC(C)c1c(C(=O)Nc2ccccc2)c(-c2ccccc2)c(-c2ccc(F)cc2)n1CC[C@@H](O)C[C@@H](O)CC(=O)O", "AC50": "2.91 µM (active)"}, {"smiles": "CCCCCCC(C)(C)C(=O)O", "outcome": "inactive"}, {"smiles": "CC(C)(O)C(=O)c1ccccc1", "outcome": "inactive"}, {"smiles": "CC(C)(C)c1ccc(O)c(O)c1", "AC50": "23.4 µM (active)"}, {"smiles": "c1cc[nH]c1", "AC50": "50 µM (active)"}, {"smiles": "c1ccc2c(c1)CCC2", "outcome": "inactive"}, {"smiles": "O=C1C=CC(=O)N1c1cccc(N2C(=O)C=CC2=O)c1", "AC50": "23.6 µM (active)"}, {"smiles": "CCCCC(CC)C(=O)O", "note": "(centres undefined)", "outcome": "inactive"}, {"smiles": "CCCCCCCCCC=CCC1CC(=O)OC1=O", "note": "(centres undefined)", "outcome": "inactive"}, {"smiles": "COc1cc([N+](=O)[O-])ccc1N", "outcome": "inactive"}, {"smiles": "CCCCC(CC)C(=O)OCCOCCOCCOCCOC(=O)C(CC)CCCC", "note": "(centres undefined)", "outcome": "inactive"}, {"smiles": "O=C(CCCN1CCC(O)(c2ccc(Cl)cc2)CC1)c1ccc(F)cc1", "outcome": "inactive"}, {"smiles": "O=S(=O)(O)c1ccccc1", "outcome": "inactive"}, {"smiles": "O=C1c2ccc(O)c(O)c2C(=O)c2c(O)ccc(O)c21", "AC50": "6.67 µM (active)"}]}]}
